# According to the supplement of paper PMC4022240:
# ± gives the standard deviation.
# How the values were obtained:
# Experiment in all cases: peptide microarray binding signal (635 nm), min-max normalized on array (fraction of array maximum); higher = stronger binding
# [1] = target: T1, HaloTag-ATRX ADD domain (163-292)
# T1 chain: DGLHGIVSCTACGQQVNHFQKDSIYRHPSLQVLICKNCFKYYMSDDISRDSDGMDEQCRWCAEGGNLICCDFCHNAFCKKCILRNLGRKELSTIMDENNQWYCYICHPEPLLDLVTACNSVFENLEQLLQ
# Description: (§1)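 Histone 13-mer peptides were synthesized as cellulose conjugates with a C-terminal 20-atom PEG linker and printed in triplicate on nitrocellulose. The sequence given is the unmodified backbone; PTMs (Kme1/2/3, Kac, Sph/Tph, Rme/Rme2a/Rme2s, Rcit) are listed in the label and the 'peptide modifications' condition. Slides were probed at 4 °C for 1 h with biotin-labelled (HQ)5-HaloTag reader fusions (ATRX-ADD, ING2-PHD) then streptavidin-Alexa647, or with rabbit histone antibodies then anti-rabbit Alexa647. The mean 635 nm signal of the triplicate spots was scaled 0-1 between the lowest and highest values on each array.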
# [2] = target: HaloTag-ING2 PHD (mouse Ing2 200-280)
# Description: as §1
# [3] = target: anti-H3K4me3 antibody ab8580
# Description: as §1
# [4] = target: anti-H3K9me3 antibody ab8898
# Description: as §1
# [5] = peptide region: H3 1-13, peptide modifications: H3T6ph, binder concentration: 1:2,000 dilution
# [6] = peptide region: H3 1-13, peptide modifications: H3T6ph, binder concentration: 1:10,000 dilution
# [7] = peptide region: H3 1-13, peptide modifications: H3T6ph H3R8me1, binder concentration: 1:2,000 dilution
# [8] = peptide region: H3 1-13, peptide modifications: H3T6ph H3R8me1, binder concentration: 1:10,000 dilution
# [9] = peptide region: H3 1-13, peptide modifications: H3T6ph H3K9me1, binder concentration: 1:2,000 dilution
# [10] = peptide region: H3 1-13, peptide modifications: H3T6ph H3K9me1, binder concentration: 1:10,000 dilution
# [11] = peptide region: H3 1-13, peptide modifications: H3T3ph H3K9ac, binder concentration: 1:2,000 dilution
# [12] = peptide region: H3 1-13, peptide modifications: H3T3ph H3K9ac, binder concentration: 1:10,000 dilution
# [13] = peptide region: H3 5-17, binder concentration: 1:2,000 dilution
# [14] = peptide region: H3 5-17, binder concentration: 1:10,000 dilution
# [15] = peptide region: H3 1-13, peptide modifications: H3T6ph H3R8cit, binder concentration: 1:2,000 dilution
# [16] = peptide region: H3 1-13, peptide modifications: H3T6ph H3R8cit, binder concentration: 1:10,000 dilution
# [17] = peptide region: H3 1-13, peptide modifications: H3T6ph H3K9me3, binder concentration: 1:2,000 dilution
# [18] = peptide region: H3 1-13, peptide modifications: H3T6ph H3K9me3, binder concentration: 1:10,000 dilution
# [19] = peptide region: H3 5-17, peptide modifications: H3K9ac H3K14ac, binder concentration: 1:2,000 dilution
# [20] = peptide region: H3 5-17, peptide modifications: H3K9ac H3K14ac, binder concentration: 1:10,000 dilution
# [21] = peptide region: H3 1-13, peptide modifications: H3T3ph H3K9me1, binder concentration: 1:2,000 dilution
# [22] = peptide region: H3 1-13, peptide modifications: H3T3ph H3K9me1, binder concentration: 1:10,000 dilution
# [23] = peptide region: H3 1-13, peptide modifications: H3T3ph H3K9me3, binder concentration: 1:2,000 dilution
# [24] = peptide region: H3 1-13, peptide modifications: H3T3ph H3K9me3, binder concentration: 1:10,000 dilution
binder,measurement,setting,value
ARTKQTARKSTGG [H3 1-13 A R T K Q Tph A R K S T G G],peptide microarray binding signal,"[1]; peptide region: H3 1-13, peptide modifications: H3T6ph, binder concentration: 50 nM",0.004044 ± 1.6e-05
same,peptide microarray binding signal,"[1]; peptide region: H3 1-13, peptide modifications: H3T6ph, binder concentration: 500 nM",0.009 ± 0.00047
same,peptide microarray binding signal,"[2]; peptide region: H3 1-13, peptide modifications: H3T6ph, binder concentration: 10 nM",0.0046 ± 0.00047
same,peptide microarray binding signal,"[2]; peptide region: H3 1-13, peptide modifications: H3T6ph, binder concentration: 100 nM",0.0195 ± 0.002
same,peptide microarray binding signal,[3]; [5],0.000793 ± 7.5e-05
same,peptide microarray binding signal,[3]; [6],0.000285 ± 3.1e-06
same,peptide microarray binding signal,[4]; [5],0.000755 ± 2.9e-05
same,peptide microarray binding signal,[4]; [6],0.000288
ARTKQTARKSTGG [H3 1-13 A R T K Q Tph A Rme K S T G G],peptide microarray binding signal,"[1]; peptide region: H3 1-13, peptide modifications: H3T6ph H3R8me1, binder concentration: 50 nM",0.00476 ± 9.2e-05
same,peptide microarray binding signal,"[1]; peptide region: H3 1-13, peptide modifications: H3T6ph H3R8me1, binder concentration: 500 nM",0.022 ± 0.0012
same,peptide microarray binding signal,"[2]; peptide region: H3 1-13, peptide modifications: H3T6ph H3R8me1, binder concentration: 10 nM",0.00507 ± 0.0011
same,peptide microarray binding signal,"[2]; peptide region: H3 1-13, peptide modifications: H3T6ph H3R8me1, binder concentration: 100 nM",0.0331 ± 0.012
same,peptide microarray binding signal,[3]; [7],0.00111 ± 7.2e-05
same,peptide microarray binding signal,[3]; [8],0.00148 ± 0.0001
same,peptide microarray binding signal,[4]; [7],0.00234 ± 0.00042
same,peptide microarray binding signal,[4]; [8],0.00213 ± 7.1e-05
ARTKQTARKSTGG [H3 1-13 A R T K Q Tph A R Kme S T G G],peptide microarray binding signal,"[1]; peptide region: H3 1-13, peptide modifications: H3T6ph H3K9me1, binder concentration: 50 nM",0.00721 ± 0.00059
same,peptide microarray binding signal,"[1]; peptide region: H3 1-13, peptide modifications: H3T6ph H3K9me1, binder concentration: 500 nM",0.0115 ± 0.00096
same,peptide microarray binding signal,"[2]; peptide region: H3 1-13, peptide modifications: H3T6ph H3K9me1, binder concentration: 10 nM",0.0206 ± 0.0028
same,peptide microarray binding signal,"[2]; peptide region: H3 1-13, peptide modifications: H3T6ph H3K9me1, binder concentration: 100 nM",0.0319 ± 0.0032
same,peptide microarray binding signal,[3]; [9],0.00568 ± 0.0013
same,peptide microarray binding signal,[3]; [10],0.0686 ± 0.046
same,peptide microarray binding signal,[4]; [9],0.00584 ± 0.00057
same,peptide microarray binding signal,[4]; [10],0.00582 ± 0.00014
ARTKQTARKSTGG [H3 1-13 A R Tph K Q T A R Kac S T G G],peptide microarray binding signal,"[1]; peptide region: H3 1-13, peptide modifications: H3T3ph H3K9ac, binder concentration: 50 nM",0.00881 ± 0.00025
same,peptide microarray binding signal,"[1]; peptide region: H3 1-13, peptide modifications: H3T3ph H3K9ac, binder concentration: 500 nM",0.0147 ± 0.00088
same,peptide microarray binding signal,"[2]; peptide region: H3 1-13, peptide modifications: H3T3ph H3K9ac, binder concentration: 10 nM",0.0255 ± 0.0014
same,peptide microarray binding signal,"[2]; peptide region: H3 1-13, peptide modifications: H3T3ph H3K9ac, binder concentration: 100 nM",0.04 ± 0.0064
same,peptide microarray binding signal,[3]; [11],0.0124 ± 0.0018
same,peptide microarray binding signal,[3]; [12],0.00867 ± 0.00052
same,peptide microarray binding signal,[4]; [11],0.00523 ± 0.00022
same,peptide microarray binding signal,[4]; [12],0.00363 ± 0.00025
QTARKSTGGKAPR [H3 5-17 Q T A R K S T G G K A P R],peptide microarray binding signal,"[1]; peptide region: H3 5-17, binder concentration: 50 nM",0.00796 ± 0.00026
same,peptide microarray binding signal,"[1]; peptide region: H3 5-17, binder concentration: 500 nM",0.00462 ± 0.00035
same,peptide microarray binding signal,"[2]; peptide region: H3 5-17, binder concentration: 10 nM",0.00376 ± 7.2e-05
same,peptide microarray binding signal,"[2]; peptide region: H3 5-17, binder concentration: 100 nM",0.00489 ± 0.00045
same,peptide microarray binding signal,[3]; [13],0.000982 ± 8.5e-05
same,peptide microarray binding signal,[3]; [14],0.00143 ± 0.00013
same,peptide microarray binding signal,[4]; [13],0.00242 ± 0.0011
same,peptide microarray binding signal,[4]; [14],0.00265 ± 0.00021
ARTKQTARKSTGG [H3 1-13 A R T K Q Tph A Rcit K S T G G],peptide microarray binding signal,"[1]; peptide region: H3 1-13, peptide modifications: H3T6ph H3R8cit, binder concentration: 50 nM",0.00461 ± 9.2e-05
same,peptide microarray binding signal,"[1]; peptide region: H3 1-13, peptide modifications: H3T6ph H3R8cit, binder concentration: 500 nM",0.00667 ± 0.00019
same,peptide microarray binding signal,"[2]; peptide region: H3 1-13, peptide modifications: H3T6ph H3R8cit, binder concentration: 10 nM",0.004536 ± 4e-05
same,peptide microarray binding signal,"[2]; peptide region: H3 1-13, peptide modifications: H3T6ph H3R8cit, binder concentration: 100 nM",0.00652 ± 0.00029
same,peptide microarray binding signal,[3]; [15],0.000396
same,peptide microarray binding signal,[3]; [16],0.000114 ± 1.3e-06
same,peptide microarray binding signal,[4]; [15],0.000332 ± 8.8e-06
same,peptide microarray binding signal,[4]; [16],0.000807 ± 2.5e-05
ARTKQTARKSTGG [H3 1-13 A R T K Q Tph A R Kme3 S T G G],peptide microarray binding signal,"[1]; peptide region: H3 1-13, peptide modifications: H3T6ph H3K9me3, binder concentration: 50 nM",0.007335 ± 6.2e-05
same,peptide microarray binding signal,"[1]; peptide region: H3 1-13, peptide modifications: H3T6ph H3K9me3, binder concentration: 500 nM",0.01343 ± 9.1e-05
same,peptide microarray binding signal,"[2]; peptide region: H3 1-13, peptide modifications: H3T6ph H3K9me3, binder concentration: 10 nM",0.0229 ± 0.0005
same,peptide microarray binding signal,"[2]; peptide region: H3 1-13, peptide modifications: H3T6ph H3K9me3, binder concentration: 100 nM",0.0339 ± 0.003
same,peptide microarray binding signal,[3]; [17],0.0494 ± 0.0093
same,peptide microarray binding signal,[3]; [18],0.0422 ± 0.0078
same,peptide microarray binding signal,[4]; [17],0.269 ± 0.024
same,peptide microarray binding signal,[4]; [18],0.17 ± 0.021
QTARKSTGGKAPR [H3 5-17 Q T A R Kac S T G G Kac A P R],peptide microarray binding signal,"[1]; peptide region: H3 5-17, peptide modifications: H3K9ac H3K14ac, binder concentration: 50 nM",0.0318 ± 0.0049
same,peptide microarray binding signal,"[1]; peptide region: H3 5-17, peptide modifications: H3K9ac H3K14ac, binder concentration: 500 nM",0.0984 ± 0.027
same,peptide microarray binding signal,"[2]; peptide region: H3 5-17, peptide modifications: H3K9ac H3K14ac, binder concentration: 10 nM",0.0862 ± 0.034
same,peptide microarray binding signal,"[2]; peptide region: H3 5-17, peptide modifications: H3K9ac H3K14ac, binder concentration: 100 nM",0.048 ± 0.023
same,peptide microarray binding signal,[3]; [19],0.0141 ± 0.0045
same,peptide microarray binding signal,[3]; [20],0.0234 ± 0.0064
same,peptide microarray binding signal,[4]; [19],0.03 ± 0.0085
same,peptide microarray binding signal,[4]; [20],0.0332 ± 0.014
ARTKQTARKSTGG [H3 1-13 A R Tph K Q T A R Kme S T G G],peptide microarray binding signal,"[1]; peptide region: H3 1-13, peptide modifications: H3T3ph H3K9me1, binder concentration: 50 nM",0.00815 ± 8.5e-05
same,peptide microarray binding signal,"[1]; peptide region: H3 1-13, peptide modifications: H3T3ph H3K9me1, binder concentration: 500 nM",0.0174 ± 0.0014
same,peptide microarray binding signal,"[2]; peptide region: H3 1-13, peptide modifications: H3T3ph H3K9me1, binder concentration: 10 nM",0.0307 ± 0.0023
same,peptide microarray binding signal,"[2]; peptide region: H3 1-13, peptide modifications: H3T3ph H3K9me1, binder concentration: 100 nM",0.0507 ± 0.004
same,peptide microarray binding signal,[3]; [21],0.00859 ± 0.0018
same,peptide microarray binding signal,[3]; [22],0.0167 ± 0.0032
same,peptide microarray binding signal,[4]; [21],0.00692 ± 0.00099
same,peptide microarray binding signal,[4]; [22],0.0053 ± 0.00068
ARTKQTARKSTGG [H3 1-13 A R Tph K Q T A R Kme3 S T G G],peptide microarray binding signal,"[1]; peptide region: H3 1-13, peptide modifications: H3T3ph H3K9me3, binder concentration: 50 nM",0.0613 ± 0.011
same,peptide microarray binding signal,"[1]; peptide region: H3 1-13, peptide modifications: H3T3ph H3K9me3, binder concentration: 500 nM",0.122 ± 0.03
same,peptide microarray binding signal,"[2]; peptide region: H3 1-13, peptide modifications: H3T3ph H3K9me3, binder concentration: 10 nM",0.0186 ± 0.0018
same,peptide microarray binding signal,"[2]; peptide region: H3 1-13, peptide modifications: H3T3ph H3K9me3, binder concentration: 100 nM",0.0397 ± 0.0029
same,peptide microarray binding signal,[3]; [23],0.122 ± 0.066
same,peptide microarray binding signal,[3]; [24],0.0819 ± 0.021
same,peptide microarray binding signal,[4]; [23],0.459 ± 0.036
same,peptide microarray binding signal,[4]; [24],0.387 ± 0.046
